# Results: the supplement of paper PMC6555819
# Columns and labels:
# Assay in all cases: PBM binding z-score (relative to random genomic background probes); higher = stronger binding; sequences stand for … in GC…GCGATTGACAGCGTAGAATGAAGG
# [1] = system: FXR:RXRa (NR concentration 270 nM, RXRa partner concentration 90 nM)
# Procedure, shortened: (§1)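 On custom Agilent 4×180K arrays, double-stranded probes with 34-nt variable regions carried direct-repeat seeds, single-nucleotide variants, half-site ablations or random human genomic background. Ligand-free nuclear receptor dimers were applied for 1 h, and binding was read with antibodies against each partner (one per run). Binding z-scores come from regression-normalized fluorescence, with the random background probes as reference.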
# [2] = system: LXRa:RXRa (NR concentration 270 nM, RXRa partner concentration 90 nM)
# Procedure, shortened: as §1
# [3] = system: LXRa homodimer (NR concentration 270 nM)
# Procedure, shortened: as §1
# [4] = system: LXRb:RXRa (NR concentration 270 nM, RXRa partner concentration 90 nM)
# Procedure, shortened: as §1
# [5] = system: LXRb homodimer (NR concentration 270 nM)
# Procedure, shortened: as §1
# [6] = system: PPARa:RXRa (NR concentration 270 nM, RXRa partner concentration 90 nM)
# Procedure, shortened: as §1
# [7] = system: PPARg:RXRa (NR concentration 180 nM, RXRa partner concentration 90 nM)
# Procedure, shortened: as §1
# [8] = system: PPARg:RXRa 270nM:90nM, anti-RXR (NR concentration 270 nM, RXRa partner concentration 90 nM)
# Procedure, shortened: as §1
# [9] = system: PPARg:RXRa 30nM:10nM, anti-RXR (NR concentration 30 nM, RXRa partner concentration 10 nM)
# Procedure, shortened: as §1
# [10] = system: PPARg:RXRa 90nM:30nM, anti-RXR (NR concentration 90 nM, RXRa partner concentration 30 nM)
# Procedure, shortened: as §1
# [11] = system: PPARg:RXRa DBDmut IVT, anti-RXR (DBD mutation: RXRa K156A/R161A, NR concentration 270 nM, RXRa partner concentration 90 nM)
# Procedure, shortened: as §1
# [12] = system: PPARg:RXRa IVT, anti-PPARg (NR concentration 270 nM, RXRa partner concentration 90 nM)
# Procedure, shortened: as §1
# [13] = system: PPARg DBDmut:RXRa IVT, anti-PPARg (DBD mutation: PPARg1 K132A/R137A, NR concentration 270 nM, RXRa partner concentration 90 nM)
# Procedure, shortened: as §1
# [14] = system: PPARg DBDmut IVT, anti-PPARg (DBD mutation: PPARg1 K132A/R137A, NR concentration 270 nM)
# Procedure, shortened: as §1
# [15] = system: PPARg homodimer (NR concentration 180 nM)
# Procedure, shortened: as §1
# [16] = system: PXR:RXRa (NR concentration 270 nM, RXRa partner concentration 90 nM)
# Procedure, shortened: as §1
# [17] = system: PXR homodimer (NR concentration 270 nM)
# Procedure, shortened: as §1
# [18] = system: RARa:RXR (NR concentration 270 nM, RXRa partner concentration 90 nM)
# Procedure, shortened: as §1
# [19] = system: RARa homodimer (NR concentration 270 nM)
# Procedure, shortened: as §1
# [20] = system: RARb:RXRa (NR concentration 270 nM, RXRa partner concentration 90 nM)
# Procedure, shortened: as §1
Sequence,PBM binding z-score [1],PBM binding z-score [2],PBM binding z-score [3],PBM binding z-score [4],PBM binding z-score [5],PBM binding z-score [6],PBM binding z-score [7],PBM binding z-score [8],PBM binding z-score [9],PBM binding z-score [10],PBM binding z-score [11],PBM binding z-score [12],PBM binding z-score [13],PBM binding z-score [14],PBM binding z-score [15],PBM binding z-score [16],PBM binding z-score [17],PBM binding z-score [18],PBM binding z-score [19],PBM binding z-score [20]
AGAACGAGGGCAATGAGTTGGTAGCACGGGTGGC,0.301,0.0909,-0.759,-0.443,-0.642,1.18,0.956,0.772,-0.238,0.196,3.11,2.58,0.246,-0.0657,-0.218,0.943,1.44,0.0918,-0.865,1.96
ATCTCTAGGTAAACTTCAGTGAAAGATCGATAGA,0.831,0.515,0.351,0.0821,1.21,0.408,0.488,0.399,0.397,0.45,2.68,2.02,1.5,1.2,0.999,0.0812,0.42,0.344,1.42,0.268
TCTGCTAGGGCAGTTGGTCAGCTAACGAGCTGCC,-0.253,-0.634,-0.708,-0.857,-0.624,-0.359,-0.953,0.135,0.729,0.414,1.38,0.996,-0.206,-0.384,-0.702,-0.671,-0.958,-0.138,-1.3,1.14
TATCCTAGGTCATTCAGGGGCCAGTATAGAAAGC,5.25,5.67,4.76,3.96,4.11,4.18,3.29,3.8,1.64,3.05,4.17,4.85,1.68,2.21,3.21,3.08,0.861,3.84,1.26,4.08
CCTCGGAGGACAACAGGACGTCAGAGCTGCCAGA,0.0455,-0.556,-0.533,-0.881,-0.769,-0.616,0.187,-1.2,-0.952,-1.19,-0.431,-0.589,-0.661,-1.48,-0.0308,-0.587,-0.482,-0.32,-0.489,0.92
TATCCTAGGTCATGGGCCAGTATACCACGCGAAC,5,5.58,3.83,3.5,1.69,4.57,5.5,5.51,3.05,4.89,4.23,5.29,1.4,1.68,1.22,2.25,0.762,2.93,1.01,4.06
CGAACTAGGTCATTGACAGGACAGGGAATAGTAA,4.56,2.81,0.225,1.82,-0.158,4.65,7.57,6.18,4.13,5.76,8.02,8.21,2.18,1.03,1.49,1.43,0.107,2.22,0.195,3.69
TCTTGTAGATCAACCGGAGGTTAAGAAAGATCGA,0.397,1.58,1.09,1.17,-0.00394,1.26,-0.257,1.55,2.69,2.15,1.73,0.867,0.463,0.343,-0.156,0.984,0.000543,1.25,-0.186,0.743
GCGACTGGGGCATCAGCTGGTTACCATAACTTAA,-0.422,-0.589,-0.452,0.296,-0.935,0.397,0.563,0.562,-0.565,0.127,3.64,3.01,-1.02,-0.691,-0.402,-0.444,-1.17,-0.536,-1.25,0.475
ACTAGCAGGCCAAGGATCACTCAAGATTAGTCCG,-0.313,-0.212,-0.373,-0.592,-0.598,0.628,2.12,3.37,1.33,2.55,0.88,0.675,-0.388,-0.36,0.0853,-0.479,-0.469,-0.293,0.362,0.296
GCGACTGGGGCATCAGCAGGATACCATAACTTAA,-0.587,-0.962,-0.678,-0.508,-0.969,0.0763,0.883,0.422,-0.491,-0.212,3.9,2.61,-1.01,-0.959,-0.175,-0.691,-0.304,-0.475,-0.756,0.233
TCTATTAGTTGATTCGGGCAACCGAAACAGCGGA,0.597,0.339,0.411,0.655,0.739,0.742,-0.102,1.84,3.9,2.85,1.91,0.598,0.957,0.979,0.106,0.3,0.223,0.414,0.742,0.671
CCTAGTTGGTCAGGAGGTCTCACACCGGATATGA,0.237,0.219,0.125,-0.00774,-0.246,0.135,0.469,0.772,-0.0549,0.338,0.196,1.02,-0.277,0.59,1.25,-0.0259,0.521,0.0681,1.06,0.838
TCGAATAGGTTAGGGGCATTCAGAATGGCGTCGA,0.35,0.807,-0.0676,1.26,0.0688,1.49,0.443,2.13,2.93,2.56,1.9,0.68,-0.275,-0.57,0.452,0.695,0.0158,0.806,0.0673,1.5
CAAACTAGGTCACGAAAGGCCAAAGTCGAATGAC,5.15,6.02,1.03,4.03,0.629,5.58,9.27,7.42,5.71,7.41,8.35,9.09,5.28,3.96,2.99,4.77,0.402,3.68,0.983,4.56
TAGTCTAGGTCATTGGGCCAGTATAGTACGCATC,4.44,4.2,2.26,2.54,2.53,4.28,5.91,4.82,3,4.56,5.99,6.49,2.81,2.94,3.92,1.95,0.361,2.72,1.24,3.81
GCGACGGGGGCATCAGCAGGTTACCATAACTTAA,2.95,3.18,0.557,5.21,8.02,4.19,2.48,3.35,1.55,2.59,1.76,4.14,7.32,9.29,1.83,3.29,0.826,3.42,-0.447,3.16
CCTACTGGGCCAAAAAGGTCACTGATGCCGATAA,2.83,3.29,1.36,3.63,-0.14,4.64,3.78,4.35,1.79,3.78,3.78,4.39,-0.138,-0.0876,3.8,4.22,1.16,4.59,1.29,4.15
CCGACTGGGGCATAAGGTTACCATAAGCCAGCCC,0.197,1.68,-0.354,0.645,-1.33,1.75,2.29,3.15,0.853,2.5,2.93,3.01,-0.979,-1.34,0.447,0.164,-0.32,1.11,-0.464,1.66
CGTCATAGTTCAACTAAGGTAACGTAAAGCACGC,3.55,3.63,1.02,2.13,0.806,3.13,1.66,2.25,0.562,1.56,0.114,1.07,0.48,1.14,1.81,3.86,1.23,2.73,1.04,3.59
TGTCAAAGTTCACAGGTAACGTAAGTATCCACAC,6.59,5.87,3.37,4.04,1.49,6.02,8.64,7.43,5.54,7.12,0.161,4.5,1.61,1.53,2.45,4.48,2.4,3.92,1.08,5.05
TGGCAAAGTTCAAAGGTAACGTAAGTATCCACAC,7.23,6.17,4.18,4.49,1.25,5.55,6.74,7.1,4.38,6.02,-0.0424,3.1,0.662,1.12,3.45,5.58,4.43,6.87,1.43,5.11
TCAGACAGGTGAAGGTTACTCAGGTACGCAGTCG,1.24,3.55,0.607,2.38,0.0683,1.81,1.06,2.39,3.71,2.81,2.66,1.5,0.0117,0.759,1.02,1.38,0.43,1.55,0.589,1.83
ATCTCTAGGGAAAGTTCAGTGAAAGATCGATAGA,0.806,1.28,0.993,0.942,0.681,1.42,0.591,1.84,0.725,1.51,0.291,0.739,0.561,0.968,1.06,1.52,1.46,1.38,1.07,2.61
TCTTGTAGATCAACAGGAGCTTAAGAAAGATCGA,-0.438,-0.744,-1.18,-0.366,-0.825,0.0739,-0.318,0.847,2.14,1.43,1.16,0.103,0.548,-0.235,-1.17,-0.361,-0.82,-0.535,-0.604,-0.522
ACTAGCAGGCCAAGGGACACTCAAGATTAGTCCG,-0.455,-0.514,-0.423,-0.897,-0.655,-0.248,1.88,1.99,0.906,1.86,0.487,0.462,-1.43,-0.851,-0.118,-0.905,-0.667,-0.78,-0.11,1.05
